HIF-2a inh: HIF-2a reporter inhibitors, primary screen, luminescence, 786-0 RCC cells. 786-0 RCC cells HIF-2a reporter, luciferase luminescence, overnight. inhibition, % at 18.8 µM. actives 0.72% (n = 360,000). AID 624352, 2012;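 active means inhibition of the luminescence signal of 40% or more relative to plate controls, in a single-dose primary screen at 18.75 µM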
TRPM1 prom inh: inhibitors of MITF-dependent TRPM1 promoter reporter, primary screen, cell-based, SK-MEL-5, single point, luciferase; actives 0.83% (n = 330,000); AID 488899, 2010; inhibition, % at 12.5 µM; SK-MEL-5 TRPM1 promoter luciferase, 24 h;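 active means mean inhibition across replicates of 60% or more, whatever share of single replicates reaches that level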
Beta2AR agonist: beta2AR agonists driving receptor internalization, primary screen, cell-based, FAP fluorogen, flow cytometry; Beta-2 adrenergic receptor (Homo sapiens), P07550; Am2.2-beta2AR cells; response, % (concentration not given with the values); actives 0.43% (n = 340,000);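 active means response above a set limit, near 3 SD of response in nonfluorescent compounds, cut at about 42% in these data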
Target sequence (P07550 whole entry, looked up): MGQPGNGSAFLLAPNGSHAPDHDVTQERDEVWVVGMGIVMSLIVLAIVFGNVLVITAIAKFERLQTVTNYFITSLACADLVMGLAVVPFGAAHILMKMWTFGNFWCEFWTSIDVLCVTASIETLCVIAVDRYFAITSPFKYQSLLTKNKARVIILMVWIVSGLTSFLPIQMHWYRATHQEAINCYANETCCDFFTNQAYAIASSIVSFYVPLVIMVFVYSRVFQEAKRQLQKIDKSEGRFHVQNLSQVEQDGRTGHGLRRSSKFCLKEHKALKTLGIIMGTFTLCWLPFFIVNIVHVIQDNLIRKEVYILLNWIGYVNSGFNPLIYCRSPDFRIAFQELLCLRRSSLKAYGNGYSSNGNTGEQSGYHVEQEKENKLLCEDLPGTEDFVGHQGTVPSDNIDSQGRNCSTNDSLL
KKLEB tox: cytotoxicity in KKLEB CF airway cells, primary screen, cytotoxicity control for CF NF-kB inhibitor project, cell-based, uHTS, fluorescence assay plates | KKLEB CF airway cells viability, ATPlite luminescence, overnight; stronger effect = lower value; cells stimulated with P. aeruginosa culture filtrate | activity change (cytotoxicity), % at 5 µM | actives 0.36% (n = 360,000) | AID 602141, 2011;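 active means corrected activity change at or below -50% at 5 µM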
Peg3 promoter: Peg3 promoter-driven luciferase inhibitors, primary screen, cell-based, HeLa, luciferase luminescence | HeLa PEG-Prom luciferase reporter, overnight | inhibition, % at 20 µM | actives 1.7% (n = 360,000);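 active means inhibition of at least 50% at 20 µM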
CF NFkB block: inhibitors of PAF-induced NF-kB signaling, primary screen, cell-based, GFP fluorescence, uHTS | KKLEB NF-kB-GFP reporter, GFP fluorescence overnight | inhibition, % at 5 µM | actives 0.86% (n = 360,000) | AID 588850, 2011;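 active means at least 50% inhibition at 5 µM, scaled per plate between neutral and stimulator controls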;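 further: PAF is a Pseudomonas aeruginosa culture filtrate used as stimulus; plate controls were PAF-stimulated DMSO wells for no effect and unstimulated DMSO wells for full effect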
* = called active by the depositor; ? = inconclusive; / = no result shown. This is a sample that favours compounds with a hit; in the whole collection about 2.8% have one here.

SMILES	HIF-2a inh	TRPM1 prom inh	Beta2AR agonist	KKLEB tox	Peg3 promoter	CF NFkB block
C[C@H](CO)N1C[C@H](C)[C@@H](CN(C)S(=O)(=O)c2ccccc2)OCc2cnnn2CCCC1=O	6	/	/	-2	9	3
Cc1ccc(-c2cc(C(=O)Nc3ccccc3C(N)=O)c3ccccc3n2)o1	7	/	15	-11	52*	-12
CC[n+]1c(/C=C/c2c[nH]c3ccccc23)ccc2cc(C)ccc21	/	74*	/	/	/	/
COC(=O)[C@]12CCCCC=C1N(CCC1=CCCCC1)C(=O)[C@H](CC(=O)N1CCC(c3ccccc3)CC1)C2	1	/	/	/	/	/
CCOc1ccc(NC(=O)Nc2ccc3nsnc3c2)cc1	-216	-73	5	3	-219	-8
O=C(Cc1ccc2c(c1)OCO2)NN=Cc1ccc([N+](=O)[O-])o1	-26	73*	1	-14	-5	-7
O=C(Nc1ccc2ccccc2c1)c1ccccc1Cl	-250	/	/	9	-277	-51
O=C(CNC(=O)c1ccccc1)N/N=C/c1ccc([N+](=O)[O-])s1	-13	63*	-2	0	-25	-5
CCN1CCN(CCNC(=O)c2ccc(/C=C3/Sc4ccccc4N(Cc4ccccc4C)C3=O)cc2)CC1	19	-6	32	-77*	87*	43
Brc1ccc(Br)c2cnccc12	4	-21	-2	8	7	26
COc1ccc(CN2C(=O)c3ccccc3C2c2nnnn2-c2ccc3c(c2)OCCO3)cc1 (stereo unspecified)	-6	/	/	/	/	/
Cc1ccc(Nc2c(-c3ccccn3)nc3cccc(C)n23)cc1	29	71*	15	-35	35	24
CCCCNc1c(-c2ccc(SC(C)CC)c(OC)c2)nc2ccc(C)cn12 (stereo unspecified)	-155	-13	22	-4	93*	-13
CC(=O)OCC(=O)[C@@]1(O)[C@H](C)C[C@H]2[C@@H]3CCC4=CC(=O)C=C[C@]4(C)[C@@]3(F)[C@@H](O)C[C@@]21C	21	-13	3	9	-10	69*
O=C(/C=C1\C(=O)Nc2ccccc21)/C=C1\C(=O)Nc2ccccc21	39	46	22	-4	26	8
c1ccc(-c2noc(-c3ccncc3)n2)nc1	-136	-10	-6	2	-102	8
CC1CN(c2nc(-c3ccc(Br)cc3)nnc2-c2ccccc2)CC(C)N1 (stereo unspecified)	-60	23	-2	-10	62*	14
CCCc1nc(SCC(=O)N2CCC(Cc3ccccc3)CC2)c2c(=O)n(C)c(=O)n(C)c2n1	-25	7	32	3	99*	28
CCOc1cc(/C=C/C(=O)c2ccc3c(c2)OCCO3)ccc1OCC(=O)N(C)C	32	/	29	-16	63*	15
COc1ccccc1CCC(=O)OCC(=O)Nc1ccc(C(N)=O)cc1	5	13	-1	-84*	7	67*
Cc1cc(C)cc(OCC(=O)Nc2cccc(-c3nnc(-c4ccco4)o3)c2)c1	-102	-14	26	-10	58*	-44
CCOC(=O)c1cc(NC(=O)c2ccc(Cl)cc2)c(=O)n2c1oc1ccc(Cl)cc12	1	-14	-10	-58*	10	44
CN(C)CCCNc1nc2cc(-c3ccc(F)cc3)sc2c(=O)n1C	-41	/	/	-7	90*	-4
CCc1ccc(-c2nc(CSCC(=O)N3CCN(c4ccccn4)CC3)c(C)o2)cc1	58*	64*	-2	10	45	-22
O=S1(=O)CC(N2CCSCC2)CN1Cc1cn(Cc2ccccc2)nn1 (stereo unspecified)	0	/	/	/	/	/
SMILES	HIF-2a inh	TRPM1 prom inh	Beta2AR agonist	KKLEB tox	Peg3 promoter	CF NFkB block
CCCCCCCCCCCCCCCC(=O)Nc1ccn(C2OC(CO)C(O)C2O)c(=O)n1 (stereo unspecified)	-6	0	-4	7	13	-6
CCOc1ccc(/C=C/C(=O)Nc2ccc(C(N)=O)cc2)cc1OC	4	14	0	-10	1	-8
O=C(N=Nc1c(O)[nH]c2ccc(Br)cc12)c1cc(-c2cccc3ccccc23)n[nH]1	-37	-2	3	12	55*	-40
COc1ccc(C(O)c2nc(-c3ccccc3C)cs2)cc1 (stereo unspecified)	-57	/	/	-4	-19	6
COc1ccc(OC)c(NC(=O)CCNC(=O)N2CC(=O)Nc3ccccc32)c1	2	/	/	1	-9	-4
CNc1nc(NCc2ccccc2)c2ccccc2n1	9	14	5	-1	-1	-22
CCOc1ccccc1/C=N/NC(=O)c1nnn(-c2nonc2N)c1CN1CCC(C)CC1	-7	-22	-4	11	44	-14
Cn1cnc([N+](=O)[O-])c1S(=O)(=O)c1ccc(Cl)cc1	25	24	15	7	104*	-13
N=c1c2c(-c3ccccc3)c(-c3ccccc3)oc2ncn1CCCN1CCOCC1	30	-16	-2	-3	34	-8
C/C(=C\C(=O)c1ccc(Br)cc1)NCc1ccccc1	-210	-43	46*	7	-215	-19
Cc1cccc(Oc2ccc(N)cc2)c1	-59	1	5	5	-51	6
NS(=O)(=O)c1ccc(NC(=O)CCC(=O)O)cc1	8	/	/	3	-11	-40
NCC(O)c1ccc(O)c(O)c1 (stereo unspecified)	5	7	/	2	-8	6
CSc1ccc(CN2CCC(C)(Oc3ccc(-n4ccnc4)cc3)C2)cc1 (stereo unspecified)	6	/	/	-16	14	7
CCN(CC)CCCN=C1N[C@@H](c2cccc(C(F)(F)F)c2)C(C(=O)OC)=C(C)N1CC	4	?	4	-2	51*	9
CC(C)=CCc1c(O)ccc2c1OC(c1ccc(O)c(O)c1)CC2=O (stereo unspecified)	12	71*	5	-3	35	34
Cc1nc(N2CCN(c3ccccn3)CC2)c2c(C)c(C(=O)N3CCN(c4ccccc4F)CC3)sc2n1	12	6	12	-17	72*	12
COc1cccc(C(=O)N/N=C(/c2ccccc2)c2ccccn2)c1	-15	66*	12	16	86*	4

Bioassay records (PubChem BioAssay)
